These results are taken from PubChem BioAssay (Tox21).

Inconclusive results are not listed. Entries that show only a call come without a potency. The source made the active and inactive calls. Unless noted, calls follow the shape of the full dose curve.

Chain of Estrogen receptor (Homo sapiens) (P03372 whole entry, looked up): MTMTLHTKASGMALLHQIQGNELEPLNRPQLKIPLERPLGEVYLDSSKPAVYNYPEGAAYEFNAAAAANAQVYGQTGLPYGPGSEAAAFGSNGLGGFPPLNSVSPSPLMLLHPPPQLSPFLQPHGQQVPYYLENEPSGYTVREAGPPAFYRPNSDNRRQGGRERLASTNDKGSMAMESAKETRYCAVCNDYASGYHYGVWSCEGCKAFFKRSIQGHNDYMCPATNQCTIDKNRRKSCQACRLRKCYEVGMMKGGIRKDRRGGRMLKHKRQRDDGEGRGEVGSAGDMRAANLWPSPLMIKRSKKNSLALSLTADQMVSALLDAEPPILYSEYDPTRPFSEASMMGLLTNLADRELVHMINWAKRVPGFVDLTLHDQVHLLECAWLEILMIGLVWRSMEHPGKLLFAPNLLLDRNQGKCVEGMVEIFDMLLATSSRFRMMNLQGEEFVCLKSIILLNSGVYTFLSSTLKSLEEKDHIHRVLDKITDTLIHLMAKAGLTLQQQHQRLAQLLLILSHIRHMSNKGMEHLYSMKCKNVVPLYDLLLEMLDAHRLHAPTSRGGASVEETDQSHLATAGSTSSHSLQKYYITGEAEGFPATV

One test has as its target Estrogen receptor (Homo sapiens) (UniProt P03372). Briefly: qHTS assay to identify small molecule agonists of the estrogen receptor alpha (ER-alpha) signaling pathway (AID 743075).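 Also: HEK293 GripTite cells with ER-alpha and UAS-driven beta-lactamase reporter.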 Conditions: HEK293 ER-alpha-UAS-bla, beta-lactamase FRET ratio, 18 h; series mostly up to 70.1 µM. A general note: qHTS replaces the single test concentration by a dilution series.
For the molecule `CCCCCCCC/C=C\CCCCCCCC(=O)OC[C@@H](O)[C@H]1OC[C@H](O)[C@H]1O`, the Potency entry was “inactive”.

As to `CCCCC(=O)N(C)C`, the Potency result was “inactive”.

Turning to `OC(CCN1CCCCC1)(c1ccccc1)c1ccccc1`, the Potency result was “inactive”.

Regarding `C[N+](C)(C)CC(O)CCl` (stereo not drawn), the Potency entry was “inactive”.

For the next test the target is unchanged. Briefly: qHTS assay to identify small molecule agonists of the estrogen receptor alpha (ER-alpha) signaling pathway using the BG1 cell line (AID 743079; active = well fitted activation curve with a large enough effect in the repeat runs; also: nearly all actives have a fitted effect of over 20% in size; also: potency is read from the fitted curve at half-maximal effect). Conditions: BG1Luc4E2 cells, ERE-luciferase agonist, 22 h; series mostly up to 70.3 µM.
For `O=C(O)c1ccccc1C(=O)OCc1ccccc1`, the Potency entry was “inactive”.

`C[C@H](CCC(=O)O)[C@H]1CC[C@H]2[C@@H]3[C@H](O)C[C@@H]4C[C@H](O)CC[C@]4(C)[C@H]3C[C@H](O)[C@]12C`: the Potency result was “inactive”.

On to `CC(CC(=O)O)CC(C)(C)C` (stereo not drawn), for which the Potency result was “inactive”.

Turning to `CCCOCCOCCOCCO`, the Potency result was “inactive”.

Consider `COc1ccc(/C=N/NC(=O)c2ccncc2)cc1OC`, for which the Potency entry is “inactive”.

As for `C1=C\CC/C=C\CC/1`, the Potency result was “inactive”.

Take `O=C(O)/C=C/c1ccccc1`: the Potency entry was “inactive”.

Take `Nc1ccc(S(=O)(=O)Nc2ccccn2)cc1`: the Potency result was “inactive”.

For the molecule `O=S(=O)(O)CCO`, the Potency entry is “inactive”.

On to `CCN(CCC#N)c1ccccc1`, for which the Potency entry was “inactive”.

Turning to `CCCCCC(=O)OCC`, the Potency entry was “inactive”.

As to `COCC(=O)Nc1c(I)c(C(=O)NCC(O)CO)c(I)c(C(=O)N(C)CC(O)CO)c1I` (stereo not drawn), the Potency entry was “inactive”.

With `CN(C)CCOCCN(C)CCO`, the Potency result is “inactive”.

With `CCc1nccnc1C`, the Potency result is “inactive”.

In the case of `CC(=O)c1ccc(OCC(=O)N2CCCCC2)cc1`, the Potency was 18.8 µM (active).

For `Nc1cc(Cl)cc(S(=O)(=O)O)c1O`, the Potency entry is “inactive”.

`Cc1ccccc1C(=O)N1CC/C(=N\OS(=O)(=O)O)c2ccc(Cl)cc21`: the Potency result is “inactive”.

Regarding `CCCCCCCC/C=C\CCCCCCCC(=O)OC[C@@H](O)[C@H]1OC[C@H](O)[C@H]1O`, the Potency result was “inactive”.

On to `CCCCC(=O)N(C)C`, for which the Potency entry was “inactive”.

As for `OC(CCN1CCCCC1)(c1ccccc1)c1ccccc1`, the Potency result is “inactive”.

`C[N+](C)(C)CC(O)CCl` (stereo not drawn): the Potency result was “inactive”.

System in the next test: not listed separately
Put plainly: qHTS assay to identify small molecule antagonists of the estrogen receptor alpha (ER-alpha) signaling pathway using the BG1 cell line (AID 743080).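 Also: BG1 cells stimulated with 17beta-estradiol alongside compound; nearly all actives have a fitted effect of over 25% in size.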 Conditions: BG1Luc4E2 ERE-luciferase antagonist mode, luminescence; series mostly up to 70.3 µM. The essentials:
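Luminescence from a 4×ERE-luciferase reporter in BG1-Luc-4E2 cells served as read-out. Cells, pre-cultured 5 days in stripped-serum phenol-red-free medium, were exposed to compound with 17beta-estradiol co-stimulation for 21.5 h at 37 C.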
Take `C[C@H](CCC(=O)O)[C@H]1CC[C@H]2[C@@H]3[C@H](O)C[C@@H]4C[C@H](O)CC[C@]4(C)[C@H]3C[C@H](O)[C@]12C`: the call was inactive.

For the molecule `CC(CC(=O)O)CC(C)(C)C` (stereo not drawn), the call was inactive.

For `CCCOCCOCCOCCO`, the molecule was classed as inactive.

Consider `COc1ccc(/C=N/NC(=O)c2ccncc2)cc1OC`, for which the molecule was classed as inactive.

`C1=C\CC/C=C\CC/1`: the result was inactive.

With `O=C(O)/C=C/c1ccccc1`, the outcome was inactive.

With `Nc1ccc(S(=O)(=O)Nc2ccccn2)cc1`, the molecule was classed as inactive.

Take `O=S(=O)(O)CCO`: the molecule was called inactive.

For the molecule `CCN(CCC#N)c1ccccc1`, the result was inactive.

As to `CCCCCC(=O)OCC`, the result was inactive.

In the case of `COCC(=O)Nc1c(I)c(C(=O)NCC(O)CO)c(I)c(C(=O)N(C)CC(O)CO)c1I` (stereo not drawn), the outcome was inactive.

In the case of `CN(C)CCOCCN(C)CCO`, the outcome was inactive.

On to `CCc1nccnc1C`, for which the result was inactive.

Take `Nc1cc(Cl)cc(S(=O)(=O)O)c1O`: the molecule was called inactive.

In the case of `Cc1ccccc1C(=O)N1CC/C(=N\OS(=O)(=O)O)c2ccc(Cl)cc21`, the molecule was called inactive.

In the case of `CCCCCCCC/C=C\CCCCCCCC(=O)OC[C@@H](O)[C@H]1OC[C@H](O)[C@H]1O`, the outcome was inactive.

Turning to `CCCCC(=O)N(C)C`, the result was inactive.

As for `OC(CCN1CCCCC1)(c1ccccc1)c1ccccc1`, the outcome was inactive.
